# Cruzain Triton: inhibitors of Trypanosoma cruzi cruzain with detergent; P25779; purified cruzain, Z-FR-AMC fluorescence, 0.01% Triton; Potency, µM, inactives show max response, negative = inhibition, most hits filed as inhibitors; actives 0.43% (n = 200,000); AID 1478;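 further: plate controls were neutral wells for no effect and buffer without enzyme for full effect; nearly all actives have a fitted effect of over 40% in size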
# Target sequence (P25779 123-467 limits assumed): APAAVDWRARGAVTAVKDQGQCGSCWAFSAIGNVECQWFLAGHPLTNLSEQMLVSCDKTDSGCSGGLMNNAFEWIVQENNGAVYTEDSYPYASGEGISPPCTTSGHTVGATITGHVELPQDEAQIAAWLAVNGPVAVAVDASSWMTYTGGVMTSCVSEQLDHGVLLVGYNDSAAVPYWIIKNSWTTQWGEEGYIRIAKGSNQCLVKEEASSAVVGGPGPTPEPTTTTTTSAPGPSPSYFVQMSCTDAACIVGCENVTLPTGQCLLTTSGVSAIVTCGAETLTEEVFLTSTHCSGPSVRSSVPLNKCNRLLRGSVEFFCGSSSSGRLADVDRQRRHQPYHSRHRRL
#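 Enzyme 1.5 nM, Z-FR-AMC 2 uM, NaOAc 100 mM pH 5.5, DTT 5 mM, Triton X-100 0.01%; 15 min RT compound preincubation; kinetic ex360/em450, 60 s delta.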
# Cruzain noTriton: blocks cruzain activity in detergent-free assay. P25779. purified cruzain, Z-FR-AMC fluorescence, no detergent. Potency, µM, for inactives: max response, negative = inhibition, usual class: inhibitors. actives 2.3% (n = 200,000). AID 1476;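 further: plate controls were enzyme without inhibitor for no effect and buffer without enzyme for full effect; nearly all actives have a fitted effect of over 40% in size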
#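 Purified cruzain at 1.5 nM, pre-incubated 15 min with compound at room temperature in 100 mM sodium acetate pH 5.5, 5 mM DTT, 0.00005% Triton X-100. Reaction started with 2 uM Z-FR-AMC; AMC fluorescence increase over 60 s gives rate.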
# * = called active by the depositor; ? = inconclusive. Hits are enriched below; roughly 2.4% of the tested compounds scored in any of these assays. The call rests on the fitted dose curve; in most records, active means well fitted curve in the direction sought with a large enough effect; inconclusive means small, poorly fitted or top-dose-only effect, or another doubt; inactive means no such curve, though single readings can be large; an effect the other way counts as inactive or inconclusive. Potency means the concentration at half of the fitted maximal effect.
SMILES,Cruzain Triton,Cruzain noTriton
CCOc1cc2[nH]c(=O)n(Cc3ccc(C(=O)N4CCN(c5cccc(Cl)c5)CC4)cc3)c(=O)c2cc1OCC,1%,-9%
COc1ccc(C(=O)Nn2c(SCC(=O)c3ccccc3)nc3ccccc3c2=O)cc1,-4%,?
Cc1ccc(S(=O)(=O)NC2c3cccc4cccc(c34)C2Sc2nc(C)cc(C)n2)cc1 (configuration not stated),-3%,25µM*
O=C(CSc1nc2ccccc2o1)Nc1nncs1,3%,3%
CC(=O)Oc1oc(-c2ccccc2)nc1/C=N/c1ccccn1,14µM*,13µM*
CC(C)c1ccc2c(c1)NC(c1ccncc1)=NC(c1cccs1)=N2,-9%,2%
O=c1c(-c2ccc(F)c(F)c2)nc2cncnc2n1Cc1ccccc1Cl,-7%,-20%
COc1ccc(C(=O)N2CCN(c3cccc(Cl)c3)CC2)cc1,-5%,12%
O=S(=O)(c1ccc(Br)cc1)N1CCn2c(nc3ccccc32)C1,-3%,5µM*
O=C(NCCc1ccc(Cl)cc1)c1ccc(CS(=O)(=O)Cc2ccc(Cl)cc2)o1,-1%,-2%
COc1ccc(C)cc1NC(=O)C1CCN(S(=O)(=O)c2ccc3c(c2)CCCN3C(C)=O)CC1,-3%,?
COc1ccccc1CNC(=O)c1cc2cccc3c2n1CCS3,-8%,25µM*
COc1ccccc1[C@H]1C(c2cccc(C)c2)=NN(c2ccccc2)[C@@H]1CO,3%,18µM*
C=CCOc1cccc(/C=N/NC(=O)CN(c2cc(Cl)ccc2OC)S(=O)(=O)c2ccc(C)c([N+](=O)[O-])c2)c1,-1%,?
COc1cccc(CNC(=O)C(=O)Nc2c3c(nn2-c2ccccc2)CSC3)c1,0%,?
Cc1cccc(C(=O)NCCc2nc3ccccc3n2CCC(C)C)c1,13µM*,20%
O=C1N/C(=N\N=C\c2cccnc2)SC1Cc1ccc(SC(F)F)cc1 (configuration not stated),9%,-24%
COc1ccc(-c2cc(-c3ccccc3)nc(SCC(=O)Nc3ccccc3C)c2C#N)cc1,-1%,-6%
OC[C@@H]1[C@@H](c2ccccc2)C(c2ccccc2)=NN1c1ccccc1,0%,28µM*
Cc1ccc(N(CC(=O)N/N=C/c2cc(C)n(-c3ccccc3)c2C)S(C)(=O)=O)c(C)c1,-3%,-3%
CCSc1nnc(NC(=O)COc2ccccc2)s1,-5%,?
CC(/C=N/N1CCN(c2ccc(C)cc2)CC1)=C\c1ccccc1,-1%,-29%
COc1ccccc1CN1CC2(CCN(C(=O)c3cccc(F)c3)CC2)C1,3%,-4%
Cc1cc(NCc2ccc(Cl)cc2)n2cnnc2n1,-2%,-15%
O=C(COC(=O)C1CC(=O)N(c2ccccc2)C1)c1ccccc1 (configuration not stated),2%,0%
SMILES,Cruzain Triton,Cruzain noTriton
CCc1ccc(NCc2cc3cc4c(cc3n(CC(=O)Nc3cccc(OC)c3)c2=O)OCO4)cc1,-5%,25µM*
c1ccc2c(c1)[nH]c1ccccc12,-6%,0%
Cc1cc(C(=O)Nc2nnc(C3CCCCC3)s2)cs1,13%,?
CCOC(=O)C1CCCN(c2c(C(=O)c3ccccc3)cnc3ccc(F)cc23)C1 (configuration not stated),-5%,-5%
O=C(Nc1ccc(F)cc1F)c1cc2ccc3cccnc3c2[nH]1,-2%,25µM*
Cc1ccc(NC(=O)Nc2cccs2)c(C)c1,-12%,-9%
COc1ccc(-c2nnc(NC(=O)c3ccc(S(=O)(=O)N4CCc5ccccc5C4)cc3)o2)cc1,-1%,-10%
Cc1ccc(CNC(=O)c2c(O)nc3ccccn3c2=O)cc1,0%,12%
CCOC(=O)c1ccc(NC(=O)c2ccc(=O)n(Cc3cccc(C)c3)c2)cc1,-7%,?
O=C1N/C(=N/N=C/c2ccccc2)SC1(c1ccccc1)c1ccccc1,1%,4µM*
Cc1nc(NC(=O)c2ccccc2)sc1Cc1ccc2c(c1)OCO2,-4%,?
COc1ccc(-c2cn3nc(SCC(=O)Nc4ccc(C)c(Cl)c4)ccc3n2)cc1,1%,0%
O=C(c1ccc(COc2ccc(F)cc2)o1)n1cccn1,16µM*,13µM*
CCn1c(=O)c2cc(C(=O)N3CCN(c4cccc(OC)c4)CC3)sc2c2ccccc21,0%,6%
CCOc1ccc(C2c3[nH]c4ccccc4c3CCN2C(=O)CCC2CCCC2)cc1 (configuration not stated),3%,?
Cc1cc([N+](=O)[O-])cc(C)c1OCC(=O)N/N=C/c1ccc(OC(=O)c2ccccc2)cc1,-4%,13µM*
CCc1cccc(NC(=O)Cn2c(=O)n(CC3CCC(C(=O)NCCc4ccccc4)CC3)c(=O)c3ccccc32)c1 (configuration not stated),2%,-16%
COc1ccccc1Nc1nc(-c2sc(NC(=O)c3ccc([N+](=O)[O-])cc3)nc2C)cs1,1%,4µM*
COc1ccccc1CNC(=O)c1ccc2c(c1)N(Cc1ccc(C)cc1)CCS2,-6%,?
CCCn1cc(S(=O)(=O)c2ccc(OCC)cc2)c(=O)c2cc(C)ccc21,-3%,-5%
CCC(CC)c1nnc(NC(=O)c2ccc(S(=O)(=O)N3CCc4ccccc4C3)cc2)s1,-4%,?
COc1cc(NC(=O)c2ccc(NC(=O)N3CCSc4ncccc43)cc2)cc(OC)c1,-9%,-1%
CCn1c2ccc(C)cc2c2nnc(NN)nc21,-17%,-24%
O=C(CSc1nc2ccccc2c(=O)n1-c1ccc(Cl)cc1)N/N=C/C=C/c1ccccc1[N+](=O)[O-],-3%,10µM*
CCOC(=O)CSc1nc2cc3c(cc2c(=O)n1CCCC(=O)NCCc1ccc(OC)c(OC)c1)OCO3,3%,2%
SMILES,Cruzain Triton,Cruzain noTriton
C=CCSc1nnc(NC(=O)CSc2nc3ccccc3o2)s1,8%,16µM*
CCc1ccc(-c2nn(CC(=O)NCc3ccccc3)c3c2cnc2ccc(C)cc23)cc1,-1%,-5%
COc1cccc(OCc2nnc(SCC(=O)N3c4ccccc4Sc4ccc(Cl)cc43)o2)c1,-4%,?
Cn1nnnc1SCCCNCc1ccccc1OCc1ccc(F)cc1,-2%,0%
O=C(CSc1nc2ccccc2s1)N1c2ccccc2Sc2ccc(C(F)(F)F)cc21,5%,10µM*
CCC(C(=O)NC1CCCC1)n1c(SCc2cccc(C)c2)nc2ccncc21 (configuration not stated),-15%,1%
COc1ccc(CCNC(=O)c2cnc3ccc(C)cn3c2=O)cc1OC,-7%,-7%
CCc1ccc(-c2nc(NC(=S)NC(=O)c3cccs3)sc2C)cc1,3%,4µM*
CC(/C=C1\SC(=S)N(NC(=O)c2ccc(C)cc2)C1=O)=C\c1ccccc1,-6%,32µM*
COc1ccc(N2CCC(CNC(=S)Nc3cccc(C)c3)C2)cc1 (configuration not stated),-6%,-28%
COC(=O)c1sccc1NC(=O)c1cc(-c2cccc(C)c2)nc2ccccc12,0%,10µM*
COc1ccc2c(c1)c(CC(=O)Nc1cc(C)ccc1C)c(C)n2C(=O)c1ccc(Cl)cc1,-5%,13µM*
Cc1cccc(NC(=O)CSc2nc(C)cc(C)c2C(=O)Nc2ccc(Cl)cc2)c1,-1%,-2%
CC(=O)C1=C(C)NC(SCC(=O)c2ccc(Cl)cc2Cl)=C(C#N)C1c1ccco1 (configuration not stated),-10%,32µM*
CCOC(=O)C1CCC(CN(Cc2ccc(Cl)cc2)S(=O)(=O)c2cc(Cl)cc(Cl)c2)CC1 (configuration not stated),1%,13%

# Bioassay records (PubChem BioAssay)
